The source of these data is PubChem BioAssay AID1347426 (Functional Genomics Laboratory (NCATS/FGL), 2020).

The campaign covered roughly 31,000 sequences. About 1,400 (4.5%) were called active. This is one part of a sample in which actives are shown more often than they occur. Values without a mark were called inactive.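 How the source made its calls: active means median seed-adjusted z-score above 1 or below -1; inactive means the rest.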

The nature of the assay: Novel Modifiers of Survival Motor Neuron (SMN) Protein: Gene Identification via Genome-wide siRNA Screen.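 Further: luminescence tracks full-length SMN protein made from the SMN2 reporter.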 The settings on record: HEK293T SMN2-luciferase reporter, siRNA knockdown, 72 h; actives lie on both sides. An outline of the steps:
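siRNA screen, 10418 genes ×3 siRNAs; 1 pmol/well, lipid reverse transfection into HEK293T SMN2-luc reporter line. 72 h, 37 °C, 5% CO2; ONE-Glo readout. Data: neg-ctrl normalized, log10, MAD; hit = MAD >1.0 or < -1.0.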
(In a reporter assay the amount or activity of a reporter protein is the signal.)
In the case of AGGCCUUUCUUACCCAGAATT against MAP2K1, the median seed-adjusted z-score was 0.942.

For the sequence CAACUGUUCCUGUAUUGAATT against SLCO4C1, the median seed-adjusted z-score is -0.116.

Consider GAGGCAGUCUUAGAGGAAATT against SPATA21, for which the median seed-adjusted z-score is -1.03 (active).

Take GAAUCAACAAGAUUGGGAATT against CBS: the median seed-adjusted z-score is -0.0696.

Take GGCCCAAGAUCUUCCCUAATT against GPR179: the median seed-adjusted z-score is -0.513.

GCUUUGGAGUCACAGGUCATT against EYA3: the median seed-adjusted z-score is -0.0191.

As for CAUCUGAAGUGGUUAAGCATT against SLC25A26, the median seed-adjusted z-score was 0.0213.

Consider GGUCAACUCUCUACUGAUATT against ARHGAP29, for which the median seed-adjusted z-score was -0.0483.

On to CAACGUAUCAGAUUGAGAATT against ZNF281, for which the median seed-adjusted z-score is 1.19 (active).

For the sequence CGUGGAUUCUUACGGAAGATT against CIT, the median seed-adjusted z-score was -0.0585.

On to CAGAACCUGUUGUAGAAAATT against GSPT2, for which the median seed-adjusted z-score is 0.846.

In the case of GCAUCGGCAUUGAAGGCUUTT against ALOX15B, the median seed-adjusted z-score is 0.156.

Regarding CUGGCUACGUGAAUGUGCATT against ZDHHC12, the median seed-adjusted z-score is -0.0312.

For the sequence GACUGACAUUGAGAUUACATT against CCT3, the median seed-adjusted z-score is -0.416.

As to GAGUCACAGUCGUUAUUCUTT against CNOT4, the median seed-adjusted z-score was -0.116.

Take CCUGGAAAGUACUCUAGAATT against PGS1: the median seed-adjusted z-score was 1.36 (active).

On to GAGCAAUGCUGACUAUCAATT against CNOT7, for which the median seed-adjusted z-score is 0.716.

Regarding GGACGUGACCAUCAUGUACTT against IRF7, the median seed-adjusted z-score was -0.304.

Consider GGAAUACAGUGACGACAAATT against ING5, for which the median seed-adjusted z-score is -0.193.

For the sequence CAAUCCUCAUGCUAAACCATT against SGK1, the median seed-adjusted z-score was -0.659.

Consider CAGCCCGUUUUGAAGGGUATT against CRIP3, for which the median seed-adjusted z-score was 1.7 (active).

As to CGAAAGGAAACCUAACGAATT against HIVEP2, the median seed-adjusted z-score is 0.294.

Take CGACAAUCUAACUUCCGUATT against CYTH3: the median seed-adjusted z-score is 0.196.

Take CGACAAGUUGAAGACCAUATT against CRMP1: the median seed-adjusted z-score is -0.354.

Take GGAUGCUGCUGAGAACUAUTT against PIK3R3: the median seed-adjusted z-score was -1.88 (active).

For the sequence ACAACUUCCUGGUCGCUGATT against GPR62, the median seed-adjusted z-score was 0.0306.

As to GCAUCGUGGUGUCAAGUCATT against ZBTB12, the median seed-adjusted z-score is 0.0993.

Take AUACUGACUUCAUAGAAAATT against RGS2: the median seed-adjusted z-score was 0.00236.

Regarding CGACAACAUAUGUUCCGGATT against TNFRSF11B, the median seed-adjusted z-score is 0.582.

With CACUACUAAAAACCUAAAATT against EFHD2, the median seed-adjusted z-score is 0.874.

As to CAAGUUCUCUUAUCCACCATT against PPP1R15A, the median seed-adjusted z-score was 0.539.

Turning to CCUUACCUGUAAACAGAGATT against ESR2, the median seed-adjusted z-score is -1.1 (active).

Take UCUACGCAGUGGUCACCAATT against BLK: the median seed-adjusted z-score was -0.274.

Turning to GGAUAGUGAUGAUGUCUAUTT against GPR98, the median seed-adjusted z-score is -0.509.

UGAGGACAAGGAUUUGGAATT against EIF2S2: the median seed-adjusted z-score was 0.576.

AGAACAACCUGGACUAUAUTT against PPP5C: the median seed-adjusted z-score is 0.473.

On to GGACGAGAAUGGGAAGAUUTT against ARD1A, for which the median seed-adjusted z-score is -1.05 (active).

Turning to GCAUUGGUCUAGAGCUUUATT against SCPEP1, the median seed-adjusted z-score was -0.99.

Consider CUACCAAUAUGAUAGGUUATT against DDX17, for which the median seed-adjusted z-score is 0.231.

As for AGACCGUAAUUAUCGUCCUTT against EDG1, the median seed-adjusted z-score was -0.316.

ACAUGAUCAUCAGUGUGAATT against FABP4: the median seed-adjusted z-score was 0.227.

Consider GAAUAACCGUUGGUUUAAUTT against U2AF1, for which the median seed-adjusted z-score was 2.08 (active).

As to GGUGGUAUCUGUUUCCGUATT against PCAF, the median seed-adjusted z-score was -0.00665.

With GAGACAACCUGCAACGACATT against GDI1, the median seed-adjusted z-score is 0.198.

In the case of GAAAAUUGCUCACUUUGAUTT against DAPK2, the median seed-adjusted z-score is 0.268.

Take GACUUACCUUCUGAGCAUATT against ZNF792: the median seed-adjusted z-score is 0.

Regarding GGGUAUUCUGGGCAUGAAATT against NANS, the median seed-adjusted z-score is -1.54 (active).

For CGACAAUGUUAAGUUCAUATT against SULT6B1, the median seed-adjusted z-score is 0.

Take GCGCAUUACUUUCUAGAAATT against PEX5L: the median seed-adjusted z-score was 0.0982.

Turning to GGAUCAAGCUCACAAGGGATT against WDR36, the median seed-adjusted z-score was 0.00836.

In the case of GGUUUCAAGAUAACCCAAATT against POU2F3, the median seed-adjusted z-score was -1.53 (active).

As for GAACGAGUGAGAGAAUAUATT against TTC9C, the median seed-adjusted z-score is -0.571.

Turning to GUACCAAUACUGAUAAGAATT against SLC9A11, the median seed-adjusted z-score is -0.12.

As for GGAUAUAGCUGGUGACCCATT against PCDH7, the median seed-adjusted z-score was 0.192.

Regarding GCGAGUAGAUAAUAUCGAATT against MAP3K5, the median seed-adjusted z-score was -0.285.

For CAGAUGCGGUUUAAACAGATT against TBC1D9B, the median seed-adjusted z-score was -0.906.

In the case of GGAAGGAACCAUCCAGUAATT against POLR2L, the median seed-adjusted z-score was -1.19 (active).

Consider GAACUAAUCAGGAAGCUUATT against DHX40, for which the median seed-adjusted z-score was -0.75.

For the sequence GCAUUGGGAUGUACUUGUATT against LRP12, the median seed-adjusted z-score was 0.416.

For GGCCUAUUUCCAAACCGAUTT against RICS, the median seed-adjusted z-score was 0.665.

Consider CCACCCGGACGAUAUCUUUTT against PPARA, for which the median seed-adjusted z-score was 0.113.

CAAUGUCCCAAGAUAAAGATT against PRPSAP1: the median seed-adjusted z-score is 0.224.

Turning to GAGUCAUUAUUGACAACAATT against APH1B, the median seed-adjusted z-score is -0.135.

On to CACAGAUCAUUAUCUAAAUTT against LONP2, for which the median seed-adjusted z-score was 1.52 (active).

For the sequence GGGAAGUCUUUUAAUCGUATT against ZNF780B, the median seed-adjusted z-score was -0.332.

For the sequence GAGUCGAGAAGAUAAUGGATT against RABGEF1, the median seed-adjusted z-score is 0.278.

On to CACCUUUUCUGGAUAGAGATT against DSC1, for which the median seed-adjusted z-score is -0.151.

Consider GCUUCUCAUGGGAUCAAAATT against PGCP, for which the median seed-adjusted z-score is 0.145.

Regarding GAGCUUCACUCAAAAAUCATT against ZNF160, the median seed-adjusted z-score was -0.454.

For the sequence GCAAGACCGAAGUAAACUATT against GPX4, the median seed-adjusted z-score was -1.18 (active).

In the case of GGAAGUUCGCAGAAAAGUATT against PDIA5, the median seed-adjusted z-score is 0.989.

Regarding GCAGUACAGUGAAUGCCGATT against AKAP8, the median seed-adjusted z-score is -0.252.

In the case of CAGUCUUACUGGGAACAAUTT against TGDS, the median seed-adjusted z-score is -0.196.

With GGACCCAAUCAACUCAAUATT against SS18, the median seed-adjusted z-score was 0.34.

For the sequence GAUGGAAACAUUGAAUAUATT against GTPBP2, the median seed-adjusted z-score was -0.166.

For the sequence GGCACGUUUUACGACAGAATT against CHEK2, the median seed-adjusted z-score was 0.585.

As to UGAGAGCCCUAUUCCAGUATT against UBASH3A, the median seed-adjusted z-score is -1.1 (active).

GGAAAUUCAGGUACGGAUATT against ADAMTS4: the median seed-adjusted z-score is -0.0153.

Take GGUAUGGAUUGAUGCCGCATT against SLC6A2: the median seed-adjusted z-score is 0.

Regarding CGACAAUAUUCCUUGAUGATT against CTGLF1, the median seed-adjusted z-score is 0.0231.

With CAACCUCACUGACCGGCAATT against HOXD11, the median seed-adjusted z-score is -0.185.

CUUUCUAGCAGUCACCAUATT against CIR: the median seed-adjusted z-score was -0.197.

Turning to GGAAGGAUAUUACACCUAUTT against MMP24, the median seed-adjusted z-score was -1.28 (active).

In the case of GUUAUUCCCUGUUCUCGAATT against ALDH5A1, the median seed-adjusted z-score was 0.339.

On to GAAGGUUGAUUAUCGUAAATT against BCMO1, for which the median seed-adjusted z-score is 0.53.

Turning to GCUCUGUACAGGAAACUCUTT against IL2RA, the median seed-adjusted z-score was 0.587.

Take CAAUAUGAAGGUCGAAUUATT against TPR: the median seed-adjusted z-score was -1.03 (active).

On to CAUCAUCAGUUUUUCGAUUTT against AHCTF1, for which the median seed-adjusted z-score was -0.501.

In the case of UGAGUAUGCCUACCUCAAATT against HNF4A, the median seed-adjusted z-score is -0.0274.

With AGUACAACCUGGUGACGCATT against ZNF710, the median seed-adjusted z-score was 0.

In the case of CGACCUACCGAGAAGAAAATT against GJB3, the median seed-adjusted z-score was -0.198.

Take UCGUGGAGGUGAUCUAUUATT against RAB6C: the median seed-adjusted z-score was -1.08 (active).

Consider GAAGUGUUAUGUAAGGAGATT against EPHX2, for which the median seed-adjusted z-score was 0.

On to GAAACGUGGUGAGACCUCATT against PRKX, for which the median seed-adjusted z-score is 0.0341.

With GCUAUUUGGUUAUCCUUAUTT against ATP6V0A1, the median seed-adjusted z-score is 0.103.

In the case of GGAGAAUGCAAUCCGCUUATT against SVIL, the median seed-adjusted z-score is 0.0852.

For GGACUUUGCCUAUGUCUGUTT against TFAP2C, the median seed-adjusted z-score is 1.28 (active).

Regarding CGCUGAAACCCGAUUCCUATT against ANPEP, the median seed-adjusted z-score was 0.252.

In the case of CCAGAAGCGAAUCACCACATT against POLR2F, the median seed-adjusted z-score was -3.52 (active).

As to GGAAAGAGAUCUACCGCAATT against MYST1, the median seed-adjusted z-score was 0.

With CAUUCGCAAAGGAUCGUGATT against PAPSS2, the median seed-adjusted z-score was -0.201.

For the sequence ACGUGUUUGCUUCCACAAATT against NEURL2, the median seed-adjusted z-score is 1.39 (active).

Consider UGCUCGUGCUCGUUCCAAATT against ING4, for which the median seed-adjusted z-score was -0.152.

As for CCUUAGGAAUGAAAUCGCUTT against SIPA1L1, the median seed-adjusted z-score is 0.0925.

For the sequence CAAGCUCUUUGGUCAAGAATT against SNX4, the median seed-adjusted z-score was -0.144.

With GGAAUAUGCAUAUCAUGGATT against LNPEP, the median seed-adjusted z-score is -0.386.

AGCCCGUGAUGUACACGUATT against COL8A1: the median seed-adjusted z-score is -0.848.

AGAUCUCGUGGUUCUGGAATT against RPUSD1: the median seed-adjusted z-score is 0.327.
